From PubChem BioAssay
Activity calls are given as the source filed them. The rule behind the calls is not given here.

Each molecule was assayed against Pantothenate synthetase (Mycobacterium tuberculosis (strain ATCC 25618 / H37Rv)) (UniProt P9WIL5) (assay: Recombinant Mtb pantothenate synthetase (PanC) inhibitors, coupled enzyme, confirmatory (AID 375;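 note: 0% = full reaction with vehicle and 100% = no enzyme background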)). Settings: coupled enzyme assay; at 10 µM, stronger effect = higher value.
Sequence of Pantothenate synthetase (Mycobacterium tuberculosis (strain ATCC 25618 / H37Rv)) (P9WIL5 whole entry, looked up): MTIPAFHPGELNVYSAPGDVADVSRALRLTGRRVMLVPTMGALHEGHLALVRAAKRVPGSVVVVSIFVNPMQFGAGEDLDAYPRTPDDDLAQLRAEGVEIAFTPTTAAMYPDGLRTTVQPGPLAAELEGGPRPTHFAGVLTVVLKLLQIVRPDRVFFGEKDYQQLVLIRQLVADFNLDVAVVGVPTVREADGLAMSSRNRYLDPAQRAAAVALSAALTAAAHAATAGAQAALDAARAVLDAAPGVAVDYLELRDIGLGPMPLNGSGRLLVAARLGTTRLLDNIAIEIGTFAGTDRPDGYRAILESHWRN

SMILES | inhibition
Cc1cc(C)cc(-n2nnc(C(=O)NCc3ccco3)c2N)c1 | 0% (inactive)
CCOc1cc2oc(=O)c3c(c2cc1Cl)CCC3 | 0% (inactive)
CC1CCN(C(=O)CSc2nc3ccccc3[nH]2)CC1 | 0% (inactive)
CCc1nnc(NC(=O)OCc2ccccc2)s1 | 0% (inactive)
CCOc1cc(C(=O)Nc2ccon2)cc(OCC)c1OCC | 8% (inactive)
Cc1ccc(-c2ccc(=O)n(CCC(=O)NCc3ccccn3)n2)cc1 | 4% (inactive)
c1ccc(-c2noc(-c3cccnc3)n2)nc1 | 0% (inactive)
Cc1nc(N)[nH]c(=O)c1CCC(=O)OCC(C)C | 0% (inactive)
CC(=O)N1CCc2cc(S(=O)(=O)NCCC(=O)NC3CCCc4ccccc43)ccc21 (stereo not given) | 0% (inactive)
COC(=O)CC1SCCNC1=O (stereo not given) | 0% (inactive)
COc1ccc(CCNc2oc(COc3ccc(F)cc3)nc2C#N)cc1 | 0% (inactive)
CC/C(O)=C(/C#N)c1nnc2n1CCCCC2 | 5% (inactive)
CC(=O)NC1(c2nnnn2CCOC(=O)Nc2ccc(Cl)cc2)CCCCC1 | 1% (inactive)
CC(C)CC1NC(=O)N(CC(=O)N2CCN(S(=O)(=O)c3ccc(Cl)cc3)CC2)C1=O (stereo not given) | 0% (inactive)
CCCN(CCC)CCNC(=O)C(NS(=O)(=O)c1ccc2c(c1)CCC(=O)N2)c1ccccc1 (stereo not given) | 0% (inactive)
O=C1c2oc3ccccc3c(=O)c2C(c2ccccn2)N1Cc1ccccc1 (stereo not given) | 13% (inactive)
COc1ccc(CN(C(=O)c2cccs2)c2nccs2)cc1OC | 3% (inactive)
Cc1cc(NC(=O)COC(=O)C2COc3ccccc3O2)no1 (stereo not given) | 4% (inactive)
CC(C)(C)C(=O)Oc1cc(N)n(S(=O)(=O)c2ccccc2)n1 | 0% (inactive)
CCOC(=O)c1[nH]c(CSc2nnc(-c3ccncc3)n2CCOC)c(C(=O)OCC)c1C | 3% (inactive)

SMILES | inhibition
O=C(CSc1nnc(-c2ccco2)n1CC1CCCO1)NC1CCCC1 (stereo not given) | 0% (inactive)
C/C=C/CSc1nc2c(c(=O)[nH]c(=O)n2C)n1Cc1ccc(C)cc1 | 4% (inactive)
COc1cc(C(c2sc3nc(C)nn3c2O)N2CC(C)CC(C)C2)cc(OC)c1OC (stereo not given) | 0% (inactive)
CC(=O)c1c(OCC(=O)O)ccc2c(C)cc(=O)oc12 | 0% (inactive)
CCOC(=O)C(C)(C)Sc1nc2c(cnn2-c2ccc(C)cc2)c(=O)[nH]1 | 0% (inactive)
Cc1csc(OCc2ccc(C#N)cc2)n1 | 0% (inactive)
CCOC(=O)c1[nH]c2ccccc2c1NC(=O)C(CC)CC | 8% (inactive)
CCOC(=O)c1ccc(CC2S/C(=C(\C#N)C(C)=O)NC2=O)cc1 (stereo not given) | 10% (inactive)
CN(CCCC(=O)Nc1ccncc1)S(=O)(=O)c1ccc(Cl)cc1 | 3% (inactive)
CCOc1ccc(NC(=O)CC2NCCNC2=O)cc1 (stereo not given) | 9% (inactive)
CC(C)CCNc1cc(=O)n(C)c(=O)n1C | 0% (inactive)
CCOC(=O)N1CCC(N2C(=O)c3ccccc3C2Nc2ccccc2C)CC1 (stereo not given) | 4% (inactive)
Nc1c(C(=O)NCCN2CCOCC2)c2nc3ccccc3nc2n1-c1ccc2c(c1)OCO2 | 1% (inactive)
COc1ccc(OC)c(Nc2ncnc3c2cnn3-c2ccccc2)c1 | 0% (inactive)
CCOC(=O)c1c(C)n(C)c2c(C)cc(O)c(OC(C)=O)c12 | 0% (inactive)
CC1CCCN(C(=O)c2cc(F)c(F)cc2Cl)C1 (stereo not given) | 0% (inactive)
C(=C\c1ccccc1)/CN1CCN(C(c2ccccc2)c2ccccc2)CC1 | 0% (inactive)
Cn1cc(C(=O)NC2CCCCCCC2)c(=O)c2cc(S(=O)(=O)N3CCCC3)ccc21 | 0% (inactive)
CN(C)S(=O)(=O)c1ccc(C(=O)Nc2ccccc2C(=O)O)cc1 | 8% (inactive)
C=CCn1c(SCc2ccc3nonc3c2)nnc1-c1cccs1 | 7% (inactive)
